Hits are enriched below; roughly 4.1% of the tested compounds scored in any of these assays.
Cav3 T inh = inhibitors of human Cav3.2 T-type calcium channel; Cav3.2-expressing cells, Fluo-4 calcium fluorescence FDSS; hits give low values; B-score at 10 µM; 100,000 tested, 4% active; AID 449739;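 active = single-dose well whose peak fluorescence ratio is a statistical outlier from its plate by either plate-standardised score or position-corrected B-score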
MRP-1 activ = activators of MRP-1. H69AR cells + doxorubicin, viability rescue, CellTiter-Glo. viability increase, % at 10 µM. 140,000 tested, 0.61% active. AID 799;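 active = viability gain under doxorubicin at or above a set limit, the compound median plus 3 SD, cut at about 4.7% in these data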;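 also: MRP-1 overexpressing cells given doxorubicin 25 µM after compound pretreatment; 18-22 h compound pretreatment then 72 h with doxorubicin before readout; 0% = doxorubicin-only wells and 100% = vehicle-treated cells without doxorubicin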
MRP reversal = compounds reversing MRP-mediated drug resistance; 85,000 tested, 0.04% active; H69AR cells + 2 uM doxorubicin, CellTiter-Glo, 72 h; AID 602; differential viability (reversal), % at 10 µM;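 active = viability drop by adding the cancer drug above about 55%, with treated viability meeting a 40% cutoff, limit read from the data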;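 also: viability without doxorubicin minus viability with 2 µM doxorubicin for each compound; larger differential means the compound sensitizes cells more to doxorubicin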
PTK2B oligo ant = antagonists of human Pyk2 oligomerization. 99,000 tested, 0.83% active. Q14289. z-score (the deposit names both 25 µM and 10 µM). Q293 cells, Pyk2 FERM NanoBiT luminescence; hits give low values. AID 1347419;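 active = Z-score of -3 or lower, scaled per plate to the spread of control and sample wells; inactive = z-score above -3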;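 also: negative z-score means lost luminescence so less FERM oligomerization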
CD11b adhes inh = blocks human CD11b/CD18 adhesion to fibrinogen; P05107+P11215; K562 CD11b/CD18 adhesion to fibrinogen, ATPlite luminescence; Mn2+ added to activate the integrin; inhibition, % at 10 µM; 93,000 tested, 0.54% active; AID 1497;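 active = primary inhibition of 50% or more at 10 µM, then 40% or more on retest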
Target sequence (P05107 whole entry, looked up, other chains not shown): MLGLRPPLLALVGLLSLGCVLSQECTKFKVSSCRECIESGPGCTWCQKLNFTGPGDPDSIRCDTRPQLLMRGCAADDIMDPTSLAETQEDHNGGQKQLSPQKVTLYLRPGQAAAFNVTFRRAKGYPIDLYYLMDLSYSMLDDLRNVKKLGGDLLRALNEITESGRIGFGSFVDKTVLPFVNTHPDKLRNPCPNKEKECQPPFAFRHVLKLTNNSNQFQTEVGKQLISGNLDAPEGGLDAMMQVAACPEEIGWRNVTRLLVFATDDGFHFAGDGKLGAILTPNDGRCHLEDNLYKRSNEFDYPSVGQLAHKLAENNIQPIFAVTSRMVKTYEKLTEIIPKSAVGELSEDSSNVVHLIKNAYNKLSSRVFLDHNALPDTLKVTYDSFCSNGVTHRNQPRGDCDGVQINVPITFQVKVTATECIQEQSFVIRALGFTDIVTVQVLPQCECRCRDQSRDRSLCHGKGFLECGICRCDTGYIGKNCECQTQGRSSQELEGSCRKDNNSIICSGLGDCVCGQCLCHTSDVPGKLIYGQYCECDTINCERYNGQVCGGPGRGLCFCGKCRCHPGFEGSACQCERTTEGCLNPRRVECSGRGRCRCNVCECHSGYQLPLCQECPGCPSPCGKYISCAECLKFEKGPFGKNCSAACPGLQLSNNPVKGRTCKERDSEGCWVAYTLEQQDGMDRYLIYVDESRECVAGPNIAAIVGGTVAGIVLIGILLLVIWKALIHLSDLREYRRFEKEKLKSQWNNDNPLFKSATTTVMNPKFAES
Mac1 fbg enh = CD11b/CD18-fibrinogen binding enhancement; P05107+P11215; K562 CD11b/CD18 adhesion to fibrinogen, ATPlite luminescence; activation, % at 10 µM; 93,000 tested, 0.07% active; AID 1499;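 active = 10 µM primary screen giving 50% or more activity, confirmed by 40% or more on retest at that dose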
Numbers without * were called inactive; nt = no result given.

SMILES | Cav3 T inh | MRP-1 activ | MRP reversal | PTK2B oligo ant | CD11b adhes inh | Mac1 fbg enh
CCNC(=O)NCCc1c[nH]c2ccc(Cl)cc12 | 0.597 | 0.3 | -6.5 | -0.01 | 4.3 | -1.9
Cc1cc(C(=O)CN2C(=O)NC(c3ccccc3)(c3ccccc3)C2=O)c(C)n1Cc1ccco1 | -8.6* | -4.6 | 7.5 | 0.29 | 38.1 | 13.9
CCN1CCN(C(=O)c2cc(-c3cccnc3)nc3ccc(Br)cc23)CC1 | 1.17 | -1.1 | 17.3 | -0.05 | -2.9 | -5.1
COc1ccc(Cl)cc1NC(=O)CCc1ccccc1 | -4.59* | -0.9 | nt | -0.84 | -6.9 | -1.2
C[C@]12CC[C@@H]3c4ccc(O)cc4CC[C@H]3[C@@H]1CC[C@@H]2OC(=O)CCC(=O)O | -0.327 | -2.1 | 16.7 | nt | nt | nt
COc1c2occc2c(OC)c2c(=O)cc(C(F)(F)F)oc12 | 1.06 | -0.9 | -1.5 | -1.45 | -25.1 | -1.8
Cc1cccc(C)c1NC(=S)NNc1ncc(C(F)(F)F)cc1Cl | 0.192 | -2.4 | nt | 0.59 | 3.3 | -1.9
O=C(COC(=O)/C=C/c1ccc([N+](=O)[O-])cc1)NC(c1ccccc1)c1ccccc1 | nt | -0.9 | nt | nt | nt | nt
O=C(Nc1ccc(Cl)cc1)OCc1cn(-c2ccc(Cl)cc2)nn1 | -4.54* | -0.9 | nt | 1.05 | -12.7 | -4.3
CCCCCCN1C(=O)C(O)=C(C(C)=O)C1c1ccc(Cl)cc1 (stereo unspecified) | -7.81* | -0.6 | 15.2 | -0.39 | 0.8 | 4.7
Clc1ccc(CSc2nnc(-c3ccncc3)o2)c(Cl)c1 | -0.198 | -2.2 | -1.9 | 0.54 | -2.8 | -1.6
Cc1ccc(-c2nnc(CSc3nnc(COc4ccccc4)n3-c3ccccc3)o2)cc1 | -6.96* | -1.0 | -5.3 | -0.78 | 7.2 | -2.8
Nc1nc2c(s1)C(=O)CCC2 | nt | -0.2 | -5.8 | -0.5 | -10.1 | -2.4
CCOC(=O)C1CCCN(C(=O)c2cc(Nc3ccc(OC)cc3)nc3ccccc23)C1 (stereo unspecified) | -5.49* | -3.9 | 4.4 | -1.32 | 16.3 | 0.9
N#Cc1c(NC(=O)CCN2C(=O)c3ccccc3C2=O)oc(-c2ccccc2)c1-c1ccccc1 | -7.16* | 2.2 | nt | 0.38 | -2.8 | 5.7
CCOC(=O)c1csc(NC(=O)CSc2nnnn2-c2ccc(OCC)cc2)n1 | -0.811 | -1.3 | -4.6 | 1.05 | -4.2 | -2.9
CCN(CC)S(=O)(=O)c1cccc(NC(=S)NC(=O)/C=C/c2ccc(S(=O)(=O)N3CCOCC3)cc2)c1 | nt | -3.7 | nt | nt | nt | nt
CC1CN(S(=O)(=O)c2ccc(NC(=O)c3cc(-c4ccccc4O)n[nH]3)cc2)CC(C)O1 (stereo unspecified) | -0.912 | -6.0 | -15.7 | -3.07* | -1.2 | -0.1
CC(OC(=O)c1cc(=O)[nH]c2ccccc12)c1ccccc1 (stereo unspecified) | -2.87 | -1.3 | 9.9 | -4.03* | -7.3 | 1.1
COC(=O)N1N=C(c2ccccc2)CC1(O)C(F)(F)F (stereo unspecified) | 1.39 | 1.2 | nt | -0.18 | nt | nt
Cn1nc(C(F)(F)F)c(/C=N/OC(=O)c2ccccc2Cl)c1SCc1ccc(Cl)cc1 | -4.98* | -4.4 | nt | -0.64 | nt | nt
Nc1[nH]nc2c1NN(c1ccc(Cl)cc1Cl)N2 | nt | -2.7 | nt | nt | nt | nt
Cc1cc(C)c2c(-n3cccc3)c(C(=O)NNS(=O)(=O)c3ccc(Br)cc3)sc2n1 | -4.69* | -3.0 | nt | -1.17 | nt | nt
O=c1cc(-c2ccccc2Cl)oc2c(NS(=O)(=O)c3ccccc3OC(F)(F)F)ccc(O)c12 | -1.26 | nt | nt | nt | nt | nt
COc1ccc2[nH]c3c(N4CCC(O)(c5cccc(C(F)(F)F)c5)CC4)ncnc3c2c1 | -2.28 | -7.6 | nt | -2.88 | 7.5 | -2.5
SMILES | Cav3 T inh | MRP-1 activ | MRP reversal | PTK2B oligo ant | CD11b adhes inh | Mac1 fbg enh
Cc1ccccc1N1C(=O)c2cccc3c(N(C)CCO)ccc(c23)C1=O | -4.25* | -3.0 | 6.2 | -2.02 | -0.8 | -2.4
COC(=O)c1[nH]c2ccc(C)cc2c1NC(=O)CN1CCN(c2ccccc2)CC1 | -3.89 | 0.0 | -19.1 | -1.46 | 49.2 | -0.5
O=C(CSc1cccc(C(F)(F)F)c1)NC(=O)NCc1ccco1 | -5.31* | -3.5 | -12.9 | -0.17 | 2.6 | 0.0
Cc1ccc(-c2cc(C(F)F)nc(NCc3cccs3)n2)cc1 | nt | -0.6 | nt | nt | nt | nt
CC(=O)N1CN(C2CC(C)(C)NC(C)(C)C2)Cc2c1sc1c2CCCC1 | nt | 0.4 | nt | nt | nt | nt
CN(C)c1ccc(C(c2nnnn2CCOC(=O)Nc2ccc(Cl)cc2)N2CCOCC2)cc1 (stereo unspecified) | -4.12* | -3.8 | -6.2 | 0.01 | -7.1 | -1.4
S=C(Nc1ccccc1)N1N=CCC1c1ccccc1 (stereo unspecified) | -1.2 | 0.3 | -9.0 | -0.34 | 72.5* | -4.2
CC1CCN(C(=O)CSc2nc3ccccc3c(=O)n2Cc2ccc3c(c2)OCO3)CC1 | -4.87* | -0.9 | -9.7 | -0.74 | nt | nt
O=C(CN1CCN(c2ccc(F)cc2)CC1)Nc1nnc(-c2ccccc2)s1 | 0.158 | -0.9 | 12.3 | 0.98 | -7.1 | -3.9
Cc1c(C(=O)Nc2ccc3c(c2)OCCO3)sc2nc(-c3ccccc3)cn12 | 0.282 | -5.6 | 7.2 | -3.65* | nt | nt
Cc1cccc(OCCNC(=O)c2ccc(Oc3ccc(C(F)(F)F)cc3[N+](=O)[O-])cc2)c1 | -3.58 | 8.2* | nt | 1.64 | 13.1 | -4.2
CC(=O)c1c(C)[nH]c(C(=O)OCc2nnc(-c3ccccc3)o2)c1C | -0.017 | -0.5 | 15.5 | 1.69 | -22.5 | 4.4
O=C(CCn1c(=O)[nH]c2ccsc2c1=O)N(CCc1ccccc1)Cc1ccccc1 | -4.35* | -0.9 | -9.8 | -1.03 | -6.2 | -7.7
CCOc1cc(C)nc(N2CCCC(C(=O)NCc3ccccc3F)C2)n1 (stereo unspecified) | -0.668 | -2.5 | -20.1 | -0.01 | 24.9 | -5.7
COc1cc(OC)cc(-c2cc3nc(C)c(CCC(=O)NC(C)CCc4ccco4)c(C)n3n2)c1 (stereo unspecified) | -0.52 | -2.2 | nt | 0.41 | -20.9 | 24.2
COc1ccc(C2C(C(=O)Nc3cccc(C)n3)CCC(=O)N2c2ccc(OC)cc2)cc1 (stereo unspecified) | nt | 12.6* | 13.1 | nt | -6.5 | -4.1
Cc1ccc(-n2c(SCC3CNC(=O)O3)nnc2-c2ccccc2)cc1C (stereo unspecified) | nt | -3.9 | nt | nt | nt | nt
Cc1cc(C(C)(C)C)oc1C(=O)N(CC(=O)NC1CCCC1)c1c(C)cccc1C | -1.59* | -2.1 | nt | -1.27 | -12.6 | 2.5
CC1=C(C(=O)OCCOc2ccccc2)C(c2ccc(C)o2)C2=C(CC(C)(C)CC2=O)N1 (stereo unspecified) | -7.15* | 0.0 | -3.8 | -1.56 | 20.1 | 2.9
O=C(O)c1ccccc1-c1nc2ccccc2c(=O)[nH]1 | 0.0485 | -0.4 | -4.0 | 0.23 | -25.2 | -0.6
Cc1cccc(N2CCN(C(=O)c3cc4c(=O)n(C)c5ccccc5c4n3C)CC2)c1C | 0.147 | 0.3 | 13.9 | nt | 1.3 | -0.1
Nc1cc(-c2ccccc2)nn1S(=O)(=O)c1ccc(F)cc1 | -7.2* | -1.3 | 6.4 | nt | 63.0* | -2.4
O=C1COc2ccc(C(=O)c3ccccc3C(=O)NCc3ccccc3)cc2N1 | -7.16* | -0.2 | 27.3 | -1.5 | -13.1 | -0.4
O=C(OCc1cccs1)c1ccccc1NS(=O)(=O)c1ccc2c(c1)OCCO2 | -4.84* | 0.2 | 9.9 | -1.36 | 21.9 | 34.5
Cc1cc(C)c2nc(-c3ccccn3)cc(C(=O)Nc3ccc(S(=O)(=O)Nc4cc(C)on4)cc3)c2c1 | -2.03 | -2.9 | nt | -3.03* | 36.3 | -0.4
CCn1c(CC(=O)Nc2cccc(OC)c2)nnc1SCC(=O)Nc1nccs1 | -5* | -0.6 | 9.6 | -0.38 | 8.5 | 1.4
Cc1c(Cl)cccc1NC(=S)NNc1ncc(C(F)(F)F)cc1Cl | -4.31 | -2.0 | -2.8 | -1.11 | 89.5* | -9.9

Screening data (PubChem)
